# High-throughput results: PubChem, National Center for Advancing Translational Sciences (NCATS)
# Sampled rows, rich in hits. Any-hit rate of the full collection: about 6.5%.
# HT1080NT lethal = kills 2HG-producing HT-1080-NT fibrosarcoma cells; HT-1080-NT fibrosarcoma viability, CellTiter-Glo ATP luminescence, 48 h; Potency, µM (highest dose often 46.1 µM), actives largely listed as cytotoxic; 360,000 tested, 1.6% active;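 note: NT is the 2HG producing partner of a matched IDH1 knockdown line; nearly all actives have a fitted effect of over 55% in size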
#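 Read-out is CellTiter-Glo luminescence after 10 minutes at room temperature, following 48 hours' compound treatment of HT-1080-NT cells (750 cells/well, RPMI, 5% FBS, 37 degrees C).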
# HepG2 tox = counter-screen for TGF-b inhibitors: cytotoxicity in HepG2 cells. HepG2 CAGA-GFP viability, ATP luminescence, 18 h. Potency, µM (titrated, usually from 46.1 µM), most hits filed as cytotoxic. 410,000 tested, 0.76% active. AID 588856
#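 HepG2 CAGA-GFP cells (1000/well, DMEM with 1% FBS) received compound, then TGF-beta at 500 pg/mL final, and were incubated 18 hours at 37 degrees C. Viability was read by CellTiter-Glo luminescence. Media-only wells were set as complete cell-killing and DMSO as no toxicity.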
# TGFb SMAD3 inh = inhibitors of TGF-b signaling. HepG2 CAGA-GFP TGF-b/SMAD3 reporter, GFP fluorescence, 18 h; TGF-beta stimulated, 500 pg/mL final. Potency, µM (series often up to 46.1 µM), most hits filed as inhibitors. 410,000 tested, 1.2% active. AID 588855; note: nearly all actives have a fitted effect of over 65% in size
#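 Read-out: total well GFP (ex488/em500-530) summed from mean per-cell fluorescence. Cells: HEPG2 CAGA-GFP, 1% FBS DMEM, 18 h at 37 degrees C with 500 pg/mL final TGF-beta. Unstimulated wells served as the full-inhibition control; stimulated DMSO wells = 0%.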
# IL1B secr inh = blocks inflammasome-driven IL-1 beta release. THP-1 LPS/ATP IL-1B secretion, AlphaLISA, 16 h; hits give low values. activity change, % at 57.5 µM. 360,000 tested, 4.7% active. AID 743279; in the data active = activity change below about -50%; inconclusive = mostly about -30% to -49%
#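 Secreted IL-1B measured by AlphaLISA bead assay after 16 h compound exposure of THP-1 cells; compounds (final up to 57.5 uM) added 1 h before LPS (250 ng/mL) and ATP (1.25 mM) stimulation; lower signal means less secretion.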
# HT1080 IDH1KD tx = HT-1080 IDH1 knockdown cell toxicity (counter line); HT-1080 IDH1 knockdown viability, ATP luminescence, 48 h; Potency, µM (top dose mostly 46.1 µM), hits mostly cytotoxic; 360,000 tested, 2% active; AID 686971
#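 Viability of IDH1-knockdown HT-1080 fibrosarcoma cells was assessed by CellTiter-Glo after 48 h at 37 °C with titrated compound; concentration-effect curves were classified by fit quality and response size.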
# Giardia kill = Giardia lamblia killing. AID 540267. activity change, % at 7.66 µM, hits read low. Giardia lamblia trophozoite viability. 340,000 tested, 0.15% active; in the data active = activity change below about -80%; inconclusive = between about -30% and that limit;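 note: parasites exposed to compound for two days anaerobically before the ATP read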
#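 Giardia trophozoites, 100 cells per well, were exposed to compounds for 48 hrs at 37 deg C under anaerobic conditions; viability was then read as ATP content by bioluminescence after 15-30 min at room temperature.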
# Hits are given with their value; - = inactive; ? = inconclusive; . = not tested or not shown; [ ] = another dose, or the depositor's remark. Unless noted, calls come from the whole dose curve; as a rule, active = well fitted curve in the direction sought with a large enough effect; inconclusive = small, poorly fitted or top-dose-only effect, or another doubt; inactive = no such curve, though single readings can be large; an effect the other way counts as inactive or inconclusive.
SMILES,HT1080NT lethal,HepG2 tox,TGFb SMAD3 inh,IL1B secr inh,HT1080 IDH1KD tx,Giardia kill
O=C(O)COc1ccc2oc3ccccc3c2c1,-,-,-,-,-,-
Cc1ccc2nc(NC(=O)CSc3nc4c(c(=O)n3C)SC(C)C4)sc2c1 (configuration not stated),-,-,-,-56,-,-
O=C(Nc1ncn[nH]1)c1ccc([N+](=O)[O-])cc1[N+](=O)[O-],-,-,-,-,-,-
CN(Cc1ccc(F)cc1)C(=O)c1cccc(OCc2ccccc2)c1,-,-,-,-54,-,-
Cc1cc(NC(=O)c2ccccc2)n(-c2nc3ccccc3[nH]2)n1,-,-,-,-,-,-
COc1cccc(/C=N/Nc2nccnc2Cl)c1O,?,11µM,-,-,?,-
CCOC(=O)C1=C(C)NC2=C(C(=O)OC2)C1c1ccccc1 (configuration not stated),?,-,-,-,21µM,-
O=C1CCCN1CCCNc1ncnc2c1[nH]c1ccc(Cl)cc12,-,-,-,?,?,-
CC12CCC(=O)C=C1CCC1C2C(=O)CC2(C)C1CCC2(O)C(=O)CO (configuration not stated),-,-,-,-,-,-
CCOC(=O)c1ccc(NC(=S)N(CCCN(CC)CC)Cc2ccco2)cc1,-,-,-,-55,-,-
COc1cc(C2CC(=O)Oc3cc(C)c(Cl)c(C)c32)cc(OC)c1OC (configuration not stated),-,-,-,-,-,?
Cc1nnc(SCC(=O)NCC2CCCO2)n1-c1ccccc1 (configuration not stated),-,-,-,-,-,-
CCc1cccc(C)c1NC(=O)C1CCCN(S(=O)(=O)c2cccc3nsnc23)C1 (configuration not stated),.,-,-,.,.,.
CCC(=O)NC1=C(Cl)C(=O)C(NC(=O)CC)=C(Cl)C1=O,?,-,?,-86,18µM,-
O=C(c1ccc(C(=O)N2CCCc3ccccc32)s1)N1CCCc2ccccc21,-,-,?,-52,-,-
CCOC(=O)CNc1nc(Cl)nc(Nc2ccc(C)cc2)n1,-,-,-,-,-,-
N#CC1=C(SCc2ccccc2)NC(=O)CC1c1cccc(O)c1 (configuration not stated),-,-,-,-54.1,-,-
CCC(C)NCCCOc1cc(Cl)ccc1Cl (configuration not stated),-,-,-,-,-,-
COc1ccc(NC(=O)CCS(=O)(=O)c2nc(-c3cccs3)cc(C(F)(F)F)n2)cc1,.,-,10µM,.,.,.
COCCNC(=S)N(CCc1c(C)[nH]c2ccc(Cl)cc12)Cc1cccs1,21µM,-,?,-92,?,-
O=S(=O)(Nc1ccccc1N1CCOCC1)c1cccs1,-,-,-,-,-,-
Nc1ccc2c(c1)OC1(CCCC1)O2,-,-,-,-,-,-
O=C(CSc1ccc([N+](=O)[O-])cc1)Nc1cccc(S(=O)(=O)N2CCOCC2)c1,-,-,-,-68,-,-
O=C(NC(NNc1ccc([N+](=O)[O-])cc1)(C(F)(F)F)C(F)(F)F)c1ccccc1Cl,-,-,?,-,-,-
COc1ccc2nc(SCC(=O)N3CC(=O)Nc4ccccc43)c(C#N)cc2c1,?,-,-,?,?,-
SMILES,HT1080NT lethal,HepG2 tox,TGFb SMAD3 inh,IL1B secr inh,HT1080 IDH1KD tx,Giardia kill
Cc1ccccc1-c1cnc(C(O)c2ccc(Cl)c(F)c2)[nH]1 (configuration not stated),-,3.2µM,-,-62,-,.
CCOC(=O)c1c(NC(=O)C(C)OC(=O)c2ccc(NC(=O)CC#N)cc2)sc2c1CCCC2 (configuration not stated),-,-,?,-80,-,-
CC1CCCCN1C(=O)Cn1cc(C#N)c2ccccc21 (configuration not stated),-,-,-,-,-,-
Cc1nn(CCc2nn[nH]n2)c2nc(-c3ccc(C4CCCCC4)cc3)cc(C(F)(F)F)c12,23µM,-,?,-105,?,-
O=C(Nc1cc(S(=O)(=O)N2CCCCC2)ccc1Cl)c1ccncc1,-,-,-,-,-,-
O=C(CSc1nc(NS(=O)(=O)c2ccccc2)cc(=O)[nH]1)Nc1ccccc1Cl,-,-,-,-,-,-
O=[N+]([O-])c1cccc(-c2nc(-c3cccs3)c(-c3cccs3)[nH]2)c1,-,-,-,-,?,-
CCCCCCc1ccc(OC(=O)c2ccncc2)cc1,-,-,-,-,-,-
CCc1cc(C(=O)N2CCN(c3ncc(C(F)(F)F)cc3Cl)CC2)sc1C,-,-,-,-,?,-
S=C(NCc1ccccc1)NC1CCCc2ccccc21 (configuration not stated),-,-,?,-57,-,-
COc1cc(SC)ccc1C(=O)N1CCc2ccccc21,-,-,-,-,-,-
CC(=O)Nc1ccc(-c2ccnc3c2CC(C(=O)NCC2CC2)O3)cc1 (configuration not stated),?,-,-,-,16µM,.
N#CC1CCN(C(=O)c2ccc3c(Cl)c4c(nc3c2)CCCC4)CC1,-,-,?,-66.5,-,-
O=C1C(Cl)=C(N2CCN(c3ccccc3[N+](=O)[O-])CC2)C(=O)c2ccccc21,-,-,11.2µM,-103.6,?,-
CN(C)CCCNC(=O)c1ccc(CN(c2ccccc2)S(C)(=O)=O)cc1,-,-,-,-,-,-
O=C(CNC(=O)c1ccccc1F)N/N=C/c1cc(Br)ccc1OCc1ccccc1,-,-,-,?,-,?
CC(=O)Nc1ccc(N(C(=O)c2ccco2)C(C(=O)NC2CCCCC2)c2ccccc2)cc1 (configuration not stated),-,-,-,-53.1,-,-
CCOc1cccc2sc(N(CCN(CC)CC)C(=O)c3cccc([N+](=O)[O-])c3)nc12,-,-,-,-,-,-
c1ccc(C[n+]2csc3ccccc32)cc1,?,-,-,-53.0,?,-
Nc1nnnn1/N=C\c1ccc(Cl)c([N+](=O)[O-])c1,-,-,-,-61.5,-,-
CN(C)/C=N/C(=S)Nc1ccc(Cl)c(Cl)c1,-,-,-,-91,?,-
Cc1sc(NC(=O)CSC2=NCCS2)nc1-c1ccccc1,-,-,-,-97,-,-
